Consider 8 compounds from PubChem BioAssay (Tox21).

A short description of experiment [1]: qHTS assay for small molecule agonists of the p53 signaling pathway (AID 651631; calls by dose curve; further: nearly all actives have a fitted effect of over 15% in size). Summed up: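 HCT-116 cells carrying a stable p53 response element–beta-lactamase reporter were plated, rested 5 h at 37 °C, then exposed to compound in DMSO for 16 h at 37 °C; reporter activity was read as FRET substrate fluorescence after 2 h at room temperature.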
On the technique in general: In qHTS, concentration-response curves come from the screen itself.

Experiment [2] in a line: qHTS assay for small molecule agonists of the p53 signaling pathway - cell viability (AID 651633; calls by dose curve; further: series mostly up to about 83 µM; nearly all actives have a fitted effect of over 30% in size). Summed up: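 p53RE-bla cells were treated with compound for 16 hours at 37 C. Cytotoxicity was then measured as CellTiter-Glo luminescence after 30 min at room temperature.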
Experiment [3] can be described thus: qHTS assay for small molecules that induce genotoxicity in human embryonic kidney cells expressing luciferase-tagged ATAD5 - cell viability (AID 651634; calls by dose curve; further: nearly all actives have a fitted effect of over 25% in size). Summed up: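 Seeding of 2,000 HEK293T ATAD5-luciferase cells per well preceded pin-tool compound transfer. Plates sat 15.5 hr at 37C under 5% CO2, then fluorescence was read after 30 min with CellTiter-Fluor.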

Experiment [4] is described as follows: qHTS assay to test for compound auto fluorescence at 590 nm (red) in HepG2 cells (AID 720674). The method in brief: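 Fluorescence at 590 nm emission following 540 nm excitation was recorded from HepG2 wells one hour after compound transfer, with DMSO-only wells as vehicle and Rose Bengal sodium equivalency as the scale.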
Experiment [5] in a line: qHTS assay to test for compound auto fluorescence at 535 nm (green) in HepG2 cells (AID 720675).
Experiment [6] can be described thus: qHTS assay to test for compound auto fluorescence at 460 nm (blue) in HEK293 cells (AID 720678). Summed up:
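Triamterene serves as the blue fluorophore standard. Compound signal at 405/460 nm is read in HEK293 wells (2,000 cells, 10% dialyzed FBS) after overnight treatment at 37C.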

A short description of experiment [7]: qHTS assay to test for compound auto fluorescence at 590 nm (red) in HEK293 cells (AID 720679). The method in brief:
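We plated HEK293 cells in 10% dialyzed FBS medium, let them adhere for 4-5 hr, then added 23 nL compound. Overnight at 37C and 5% CO2 preceded fluorescence measurement at 540/590nm.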

Experiment [8] is described as follows: qHTS assay to test for compound auto fluorescence at 535 nm (green) in HEK293 cells (AID 720680).
The nature of experiment [9]: qHTS assay to test for compound auto fluorescence at 460 nm (blue) in HEK293 cell free culture (AID 720681). The method in brief:
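Compounds were added to cell-free DMEM with 10% FBS and fluorescence read directly. The blue channel used 405 nm excitation and 460 nm emission, with triamterene as the reference fluorophore.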

A short description of experiment [10]: qHTS assay to test for compound auto fluorescence at 535 nm (green) in HEK293 cell free culture (AID 720682). Summed up:
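Read-out: 485/535 nm fluorescence intensity, calibrated against fluorescein. Medium only (DMEM + 10% FBS, no cells); test compound or DMSO vehicle added by pintool before plate reading.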

The nature of experiment [11]: qHTS assay to test for compound auto fluorescence at 590 nm (red) in HEK293 cell free culture (AID 720683). The method in brief: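 Cell-free wells of DMEM with 10% FBS received compound, and intrinsic fluorescence was read at excitation/emission 540/590 nm. Values expressed as equivalence to Rose Bengal sodium.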
Experiment [12] can be described thus: qHTS assay to test for compound auto fluorescence at 590 nm (red) in HepG2 cell free culture (AID 720684). Summed up:
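Compound was pinned into wells holding MEM with 10% FBS and no cells, and red fluorescence was read at Ex/Em 540/590 nm. Signal is expressed as auto fluorescence equivalency relative to Rose Bengal sodium.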

Experiment [13] in a line: qHTS assay to test for compound auto fluorescence at 460 nm (blue) in HepG2 cell free culture (AID 720685). The method in brief:
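Compound (23 nL) or DMSO pinned into cell-free MEM with 10% FBS; blue fluorescence read at 405/460 nm excitation/emission, expressed as auto-fluorescence equivalency to triamterene.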

Experiment [14] is described as follows: qHTS assay to test for compound auto fluorescence at 535 nm (green) in HepG2 cell free culture (AID 720686).
Experiment [15] can be described thus: qHTS assay to test for compound auto fluorescence at 460 nm (blue) in HepG2 cells (AID 720687). Summed up: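 HepG2 cells in MEM with 10% FBS, attached overnight at 37 C, were exposed to compound or DMSO for 1 hr at 37 C, 5% CO2. Blue fluorescence was read at 405/460 nm, with triamterene as reference fluorophore.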
Experiment [16] can be described thus: qHTS assay for small molecule disruptors of the mitochondrial membrane potential - cell viability (AID 720634; calls by dose curve;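 further: human HepG2 liver cancer cells; series mostly up to about 83 µM; nearly all actives have a fitted effect of over 20% in size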). Summed up:
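Measuring cytotoxicity alongside mitochondrial potential, the screen quantified ATP by luminescence in HepG2 cells after 1 hr compound incubation and a 30 min room-temperature CellTiter-Glo step.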

Experiment [17] is described as follows: qHTS assay for small molecule disruptors of the mitochondrial membrane potential (AID 720635). Further: potency means the concentration at half of the fitted maximal effect. Summed up:
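HepG2 cells exposed to compound 1 hr at 37C, then Mito-MPS dye 30 min. Ratio read of aggregate (540/590 nm) versus monomer (490/535 nm) fluorescence.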

A short description of experiment [18]: qHTS assay for small molecules that induce genotoxicity in human embryonic kidney cells expressing luciferase-tagged ATAD5 (AID 651632). Further: nearly all actives have a fitted effect of over 15% in size. The method in brief: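 Reporter cells (HEK293T) express luciferase-tagged ATAD5, a protein that accumulates after DNA damage. Treat 16 hr at 37C/5% CO2, add Amplite, wait 30 min at RT, and read luminescence.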
The target in experiment [19] is Glucocorticoid receptor (Homo sapiens) (UniProt P04150). The experiment is described as follows: qHTS assay to identify small molecule agonists of the glucocorticoid receptor (GR) signaling pathway (AID 720691; active means well fitted activation curve with a large enough effect in the signal ratio in the repeat runs, not every such curve was filed as active; the % refers to the signal ratio). Summed up: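 Reporter read-out: fluorescence intensity following 2 h room-temperature LiveBLAzer B/G FRET substrate loading. Prior step: GR-bla HeLa cells held 4 h, then treated 18 h at 37 C.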
Chain of Glucocorticoid receptor (Homo sapiens) (P04150 whole entry, looked up): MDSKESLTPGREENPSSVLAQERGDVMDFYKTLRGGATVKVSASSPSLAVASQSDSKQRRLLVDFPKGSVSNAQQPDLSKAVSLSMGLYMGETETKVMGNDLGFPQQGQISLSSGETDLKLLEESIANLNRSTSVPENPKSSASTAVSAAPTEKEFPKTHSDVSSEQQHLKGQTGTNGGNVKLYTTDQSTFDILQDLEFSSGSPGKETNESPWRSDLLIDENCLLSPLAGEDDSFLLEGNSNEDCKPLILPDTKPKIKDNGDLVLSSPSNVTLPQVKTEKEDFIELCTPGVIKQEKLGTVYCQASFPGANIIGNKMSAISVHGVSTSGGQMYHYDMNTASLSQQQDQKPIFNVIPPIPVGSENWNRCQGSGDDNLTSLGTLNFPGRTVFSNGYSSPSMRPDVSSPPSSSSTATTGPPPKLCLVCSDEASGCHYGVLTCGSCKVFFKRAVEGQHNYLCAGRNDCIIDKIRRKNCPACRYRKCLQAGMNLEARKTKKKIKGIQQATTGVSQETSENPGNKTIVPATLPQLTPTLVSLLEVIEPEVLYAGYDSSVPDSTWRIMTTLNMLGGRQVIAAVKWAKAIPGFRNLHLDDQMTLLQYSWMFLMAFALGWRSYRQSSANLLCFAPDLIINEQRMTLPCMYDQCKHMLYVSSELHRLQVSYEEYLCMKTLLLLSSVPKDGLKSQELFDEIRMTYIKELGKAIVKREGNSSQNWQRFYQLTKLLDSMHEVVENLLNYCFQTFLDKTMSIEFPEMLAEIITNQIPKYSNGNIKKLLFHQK

For experiment [20] the target is unchanged. The experiment is described as follows: qHTS assay to identify small molecule antagonists of the glucocorticoid receptor (GR) signaling pathway (AID 720692; active means well fitted inhibition curve with a large enough effect in the signal ratio in the repeat runs, not every such curve was filed as active; the % refers to the signal ratio). Summed up:
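Dexamethasone (5 nM final) stimulated a stably integrated GRE-beta-lactamase reporter in HeLa cells during 18 h co-incubation with compounds; signal was quantified as fluorescence intensity of B/G FRET substrate after 2 h.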

Molecules are shown by their SMILES. Several values for one entry are separate records, joined by “and”; a condition that tells them apart may be missing. Identical values can stand only once. Results filed as inconclusive are left out. Where a structure was tested more than once in an assay, its records may differ in their call. Activity calls are given as the source filed them. Unless noted, the call rests on the fitted dose curve; in most records, active means well fitted curve in the direction sought with a large enough effect in the repeat runs; inconclusive means weak or mixed curves; inactive means no such curve, though single readings can be large; an effect the other way counts as inactive or inconclusive.

`Oc1ccc(Cl)cc1`: the Potency entry in [1], in [2] and in experiment [3] was “inactive” throughout. The compound was called inactive in [4], in experiment [5], in experiment [6], in [7], in experiment [8] and in experiment [9]. In addition, the outcome in experiment [10], in experiment [11], in experiment [12], in [13], in experiment [14] and in experiment [15] was inactive.

Take `CCCCCCCCCCCCCCCCCC(=O)O`: the Potency result in experiment [3] and in experiment [16] was “inactive” in each case. The Potency result in experiment [17] is “inactive and 54.1 µM (active)”. Also, the compound was called inactive in experiment [4], in experiment [5], in [6], in experiment [7], in experiment [8] and in experiment [9]. Further, the call in [10], in [12], in experiment [13], in experiment [14] and in experiment [15] was inactive.

`NNc1ccccc1`: the Potency result in experiment [18], in experiment [2], in experiment [16] and in [17] was “inactive” in each case. Besides, the outcome in [4], in [5], in experiment [6], in experiment [7], in experiment [8] and in [9] was inactive. The call in experiment [10], in experiment [11], in experiment [12], in [13], in experiment [14] and in experiment [15] was inactive.

In the case of `Sc1ccccc1`, the Potency entry in [18], in experiment [2], in experiment [3], in [16], in experiment [17] and in experiment [20] was “inactive” each time. Also, the outcome in [4], in experiment [5], in experiment [6], in experiment [7], in [8] and in experiment [9] was inactive. In addition, the call in experiment [10], in experiment [11], in [12], in experiment [13], in experiment [14] and in experiment [15] was inactive. Further, in experiment [19], the compound was classed as inactive.

With `CC12CC1(C)C(=O)N(c1cc(Cl)cc(Cl)c1)C2=O` (stereo not drawn), the Potency result in experiment [18], in [2], in [3] and in [20] was “inactive” in each case. The compound was called inactive in experiment [4], in experiment [5], in experiment [6], in experiment [7], in [8] and in experiment [9]. The call in experiment [10], in [12], in [13], in [14], in [15] and in experiment [19] was inactive.

With `CNC(=O)O/N=C/C(C)(C)S(C)=O` (stereo not drawn), the Potency result in experiment [18], in experiment [2], in experiment [3], in experiment [16], in [17] and in experiment [20] was “inactive” throughout. Also, the compound was called inactive in experiment [4], in [5], in experiment [6], in [7], in experiment [8] and in experiment [9]. Besides, the compound was called inactive in experiment [10], in [12], in experiment [13], in [14], in experiment [15] and in experiment [19].

For the compound `C=C(C)C(=O)OCC(CC)CCCC` (stereo not drawn), the Potency entry in experiment [1], in experiment [18], in [2], in experiment [3] and in experiment [20] was “inactive” throughout. The result in [4], in experiment [5], in experiment [6], in experiment [7], in experiment [8] and in experiment [9] was inactive. In addition, the compound was classed as inactive in experiment [10], in [12], in [13], in [14], in [15] and in [19].

Regarding `O=[N+]([O-])c1ccc(Cl)c(Cl)c1`, the Potency entry in [18], in experiment [2], in experiment [3], in [16], in [17] and in [20] was “inactive” throughout. The outcome in experiment [4], in [5], in experiment [6], in experiment [7], in [8] and in experiment [9] was inactive. The call in experiment [10], in experiment [12], in experiment [13], in experiment [14], in experiment [15] and in [19] was inactive.
